# Test results from PubChem BioAssay (EPA / NIEHS).
# Records with an inconclusive call do not appear. Calls of active or inactive are those of the source. How the source made its calls, unless noted: active means hit-call score of the fitted dose curve at least 0.9, where 1 is the maximum; inactive means score below 0.9.
# What was measured:
# [1] = read-out: solute carrier (SLCO1B1), SLCO1B1 (gene 10599); test: LTEA_HepaRG_SLCO1B1: Life Technologies and Expression Analysis (LTEA) Assay for solute carrier (SLCO1B1) using HepaRG (AID 2283530); conditions: mRNA level, 48 h; actives raise or lower the signal
# Summary of the method: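 Differentiated human HepaRG cells were exposed for 48 h in serum-free induction medium to eight half-log concentrations, top 100 uM, in 0.5% DMSO. SLCO1B1 mRNA was measured by qRT-PCR, normalized to ACTB, GAPDH and POLR2A, and fitted bidirectionally against DMSO.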
# [2] = read-out: Transforming Growth Factor (TGFA), TGFA (gene 7039); test: LTEA_HepaRG_TGFA: Life Technologies and Expression Analysis (LTEA) Assay for Transforming Growth Factor (TGFA) using HepaRG (AID 2283532); conditions: mRNA level, 48 h; actives raise or lower the signal
# Summary of the method: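 Differentiated HepaRG cells exposed 48 hours in serum-free induction medium, 0.5% DMSO vehicle, 8-point half-log series from 100 uM, in duplicate. TGFA mRNA by TaqMan qRT-PCR, normalised to ACTB, GAPDH, POLR2A; bidirectional fit versus DMSO.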
# [3] = read-out: Transforming Growth Factor (TGFB1), TGFB1 (gene 7040); test: LTEA_HepaRG_TGFB1: Life Technologies and Expression Analysis (LTEA) Assay for Transforming Growth Factor (TGFB1) Transporter using HepaRG (AID 2283533); conditions: mRNA level, 48 h; actives raise or lower the signal
# Summary of the method: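 Differentiated HepaRG cells exposed 48 hr in serum-free induction medium to eight half-log concentrations up to 100 uM (0.5% DMSO), duplicate; TGFB1 mRNA by TaqMan qRT-PCR normalised to ACTB, GAPDH, POLR2A; bidirectional fit against DMSO.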
# [4] = read-out: TIMP1, TIMP1 (gene 7076); test: LTEA_HepaRG_TIMP1: Life Technologies and Expression Analysis (LTEA) Assay for TIMP1 using HepaRG (AID 2283534); conditions: mRNA level, 48 h; actives raise or lower the signal;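 further: TaqMan qRT-PCR signal normalized to ACTB GAPDH and POLR2A housekeeping genes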
# Summary of the method: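 Differentiated HepaRG cells exposed 48 h in serum-free induction medium, duplicates, eight half-log concentrations from 100 uM in 0.5% DMSO. TIMP1 mRNA by qRT-PCR normalized to ACTB, GAPDH, POLR2A; bidirectional fitting against DMSO.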
# [5] = read-out: Tumor necrosis factor receptor 1 (TNFRSF1A), TNFRSF1A (gene 7132); test: LTEA_HepaRG_TNFRSF1A: Life Technologies and Expression Analysis (LTEA) Assay for Tumor necrosis factor receptor 1 (TNFRSF1A) using HepaRG (AID 2283535); conditions: mRNA level, 48 h; actives raise or lower the signal
# Summary of the method: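 Differentiated HepaRG cells in serum-free induction medium, exposed 48 h in duplicate to 8 half-log concentrations up to 100 uM in 0.5% DMSO. TNFRSF1A mRNA by Fluidigm TaqMan qRT-PCR, normalized to ACTB, GAPDH, POLR2A; bidirectional fit.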
# [6] = read-out: Thyroid Hormone Responsive (THRSP), THRSP (gene 7069); test: LTEA_HepaRG_THRSP: Life Technologies and Expression Analysis (LTEA) Assay for Thyroid Hormone Responsive (THRSP) using HepaRG (AID 2283536); conditions: mRNA level, 48 h; actives raise or lower the signal
# Summary of the method: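 Differentiated HepaRG cells treated 48 h in serum-free induction medium with 8 half-log concentrations up to 100 uM (0.5% DMSO), duplicates. THRSP mRNA by TaqMan qRT-PCR normalised to ACTB, GAPDH, POLR2A; bidirectional fit versus DMSO.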
# [7] = read-out: Cellular tumor antigen p53 (Homo sapiens) (UniProt P04637); test: LTEA_HepaRG_TP53: Life Technologies and Expression Analysis (LTEA) Assay for Tumor Protein P53 (TP53) using HepaRG (AID 2283537); conditions: mRNA level, 48 h; actives raise or lower the signal
# Summary of the method: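 Gain or loss of TP53 mRNA signal is scored relative to 0.5% DMSO after 48 h chemical treatment of HepaRG liver cells, tested in duplicate at eight half-log concentrations up to 100 uM.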
# [8] = read-out: UDP glucuronosyltransferase (UGT1A1), UGT1A1 (gene 54658); test: LTEA_HepaRG_UGT1A1: Life Technologies and Expression Analysis (LTEA) Assay for UDP glucuronosyltransferase (UGT1A1) using HepaRG (AID 2283538); conditions: mRNA level, 48 h; actives raise or lower the signal
# Summary of the method: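 Human liver HepaRG cultures receive test chemical for 48 h, up to 100 uM in 0.5% DMSO, with phenobarbital induction controls. UGT1A1 mRNA is measured by qRT-PCR and normalized to ACTB, GAPDH and POLR2A.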
# [9] = read-out: UDP glucuronosyltransferase (UGT1A6), UGT1A6 (gene 54578); test: LTEA_HepaRG_UGT1A6: Life Technologies and Expression Analysis (LTEA) Assay for UDP glucuronosyltransferase (UGT1A6) using HepaRG (AID 2283539); conditions: mRNA level, 48 h; actives raise or lower the signal
# Summary of the method: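 Differentiated HepaRG cells, ~100,000/well, were exposed for 48 h in serum-free induction medium with 0.5% DMSO to 8-point half-log series topping at 100 uM, in duplicate. mRNA measured by Fluidigm TaqMan qRT-PCR, normalized to ACTB, GAPDH and POLR2A.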
# [10] = read-out: X-box binding protein 1 (XBP1), XBP1 (gene 7494); test: LTEA_HepaRG_XBP1: Life Technologies and Expression Analysis (LTEA) Assay for X-box binding protein 1 (XBP1) using HepaRG (AID 2283540); conditions: mRNA level, 48 h; actives raise or lower the signal
# Summary of the method: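 Differentiated human HepaRG cells in serum-free induction medium exposed 48 h in duplicate to eight half-log concentrations up to 100 uM in 0.5% DMSO. XBP1 mRNA measured by Fluidigm TaqMan qRT-PCR, normalized to ACTB, GAPDH, POLR2A; bidirectional fitting against DMSO.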
# [11] = LTEA_HepaRG_LDH_cytotoxicity: Cytotoxicity Assessment in the Life Technologies and Expression Analysis (LTEA) Assay (AID 2283563; active means hit-call score of the fitted dose curve at least 0.9, where 1 is the maximum)
# Summary of the method: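 Differentiated HepaRG cells in serum-free induction medium, exposed 48 h in duplicate to 8 half-log concentrations up to 100 uM in 0.5% DMSO. Cytotoxicity from LDH measured in spent medium, fit relative to DMSO.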
# [12] = TOX21_p53_BLA_p2_viability: Viability Assessment in the Tox21 HCT-116 p53 Agonism Beta-lactamase Assay, Phase 2 (AID 2283591; active means hit-call score of the fitted dose curve at least 0.9, where 1 is the maximum;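 further: compound exposure lasted 16 h at 37 °C; actives lower the ATP signal meaning cytotoxicity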)
# Summary of the method: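 HCT116 p53-bla cells, 4000/well, dosed after 5 h plating (217-fold dilution of DMSO stocks) and incubated 16 h at 37C. Viability taken as cellular ATP by CellTiter-Glo luminescence after 30 min RT; signal loss marks cytotoxicity.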
# [13] = target: Cellular tumor antigen p53 (Homo sapiens) (UniProt P04637); test: TOX21_p53_BLA_p2_ratio: Tox21 HCT-116 p53 Agonism Beta-lactamase Assay, Ratio, Phase 2 (AID 2283592; active means hit-call score of the fitted dose curve at least 0.9, where 1 is the maximum)
# Chain of Cellular tumor antigen p53 (Homo sapiens) (P04637 whole entry, looked up): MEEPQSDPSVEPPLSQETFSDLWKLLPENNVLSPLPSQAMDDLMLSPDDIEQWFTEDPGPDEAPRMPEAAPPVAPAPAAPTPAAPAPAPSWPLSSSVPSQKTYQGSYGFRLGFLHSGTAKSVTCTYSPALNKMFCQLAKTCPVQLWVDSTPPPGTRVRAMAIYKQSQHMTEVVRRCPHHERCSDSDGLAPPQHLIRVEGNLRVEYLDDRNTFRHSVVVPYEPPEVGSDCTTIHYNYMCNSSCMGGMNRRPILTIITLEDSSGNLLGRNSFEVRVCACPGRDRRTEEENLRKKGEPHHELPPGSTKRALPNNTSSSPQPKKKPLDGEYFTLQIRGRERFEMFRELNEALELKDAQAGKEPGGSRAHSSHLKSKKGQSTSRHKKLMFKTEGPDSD
# Summary of the method: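 HCT-116 cells with p53-responsive beta-lactamase reporter, 4000 cells/well, preincubated 5 h, then compound in DMSO (217-fold dilution) for 16 h at 37C. CCF4-AM substrate 2 h at room temperature; 460/530 nm emission ratio fitted upward versus DMSO.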
# [14] = TOX21_p53_BLA_p3_viability: Viability Assessment in the Tox21 HCT-116 p53 Agonism Beta-lactamase Assay, Phase 3 (AID 2283593; active means hit-call score of the fitted dose curve at least 0.9, where 1 is the maximum;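 further: cells exposed to compound for 16 h before reading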)
# Summary of the method: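 HCT116 cells, 4000/well, dosed 5 h after plating by pin transfer (217-fold dilution from DMSO stock) and incubated 16 h at 37C, 5% CO2. Viability read as ATP luminescence with CellTiter-Glo after 30 min at room temperature.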
# [15] = target: Cellular tumor antigen p53 (Homo sapiens) (UniProt P04637); test: TOX21_p53_BLA_p3_ratio: Tox21 HCT-116 p53 Agonism Beta-lactamase Assay, Ratio, Phase 3 (AID 2283596; active means hit-call score of the fitted dose curve at least 0.9, where 1 is the maximum)
# Summary of the method: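 HCT116 p53-bla cells (4000/well) given compound in DMSO (217-fold dilution) after 5 h, incubated 16 h at 37C. CCF4-AM substrate 2 h at room temperature; 460/530 nm emission ratio, gain fitted against DMSO.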
# [16] = TOX21_p53_BLA_p5_viability: Viability Assessment in the Tox21 HCT-116 p53 Agonism Beta-lactamase Assay, Phase 5 (AID 2283600; active means hit-call score of the fitted dose curve at least 0.9, where 1 is the maximum)
# Summary of the method: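 HCT-116 p53 beta-lactamase reporter cells, 4000/well, were exposed to compound (pin transfer, 217-fold dilution) for 16 hours at 37C. Cellular ATP was read by CellTiter-Glo luminescence after 30 min at room temperature.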
# [17] = target: Cellular tumor antigen p53 (Homo sapiens) (UniProt P04637); test: TOX21_p53_BLA_p4_ratio: Tox21 HCT-116 p53 Agonism Beta-lactamase Assay, Ratio, Phase 4 (AID 2283601; active means hit-call score of the fitted dose curve at least 0.9, where 1 is the maximum)
# Summary of the method: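 HCT-116 p53 beta-lactamase reporter cells (4000/well) preincubated 5 h, then compound (217-fold dilution of DMSO stock) for 16 h at 37C. CCF4-AM substrate added 2 h at room temperature; 460/530 nm emission ratio fitted upward versus DMSO.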
# [18] = ATG_XTT_Cytotoxicity: Cytotoxicity Assessment in the Attagene TRANS-FACTORIAL HepG2 Assay (AID 2283584; active means hit-call score of the fitted dose curve at least 0.9, where 1 is the maximum)
# Summary of the method: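 HepG2 cells transiently transfected with GAL4-UAS multiple reporter units, dosed 24 h; cytotoxicity read by XTT as loss of signal versus DMSO baseline.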
# [19] = TOX21_p53_BLA_p4_viability: Viability Assessment in the Tox21 HCT-116 p53 Agonism Beta-lactamase Assay, Phase 4 (AID 2283597; active means hit-call score of the fitted dose curve at least 0.9, where 1 is the maximum;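 further: hits lower the luminescence signal meaning cytotoxicity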)
# Summary of the method: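 HCT-116 p53-bla cells, 4000/well, dosed after 5 h attachment and incubated 16 h at 37 °C, 5% CO2. Viability from CellTiter-Glo ATP luminescence after 30 min at room temperature, taken after the beta-lactamase read; loss of signal indicates cytotoxicity.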
structure (smiles),measurement,setting,value
C[C@H]1[C@H](c2ccc(Cl)cc2)SC(=O)N1C(=O)NC1CCCCC1,AC50,[1],60.7 µM (active)
same,AC50,[2],69.5 µM (active)
same,AC50,[3],50 µM (active)
same,outcome,[4],inactive
same,outcome,[5],inactive
same,AC50,[6],90.2 µM (active)
same,AC50,[7],82.3 µM (active)
same,AC50,[8],88.6 µM (active)
same,AC50,[9],78.8 µM (active)
same,outcome,[10],inactive
same,outcome,[11],inactive
same,outcome,[12],inactive
same,outcome,[13],inactive
same,outcome,[14],inactive
same,outcome,[15],inactive
same,outcome,[16],inactive
COP(=O)(OC)OC=C(Cl)Cl,outcome,[1],inactive
same,outcome,[2],inactive
same,outcome,[3],inactive
same,outcome,[4],inactive
same,outcome,[5],inactive
same,outcome,[6],inactive
same,outcome,[8],inactive
same,outcome,[9],inactive
same,outcome,[10],inactive
same,outcome,[11],inactive
CNC(=O)Oc1ccccc1OC(C)C,outcome,[1],inactive
same,outcome,[2],inactive
same,outcome,[3],inactive
same,outcome,[4],inactive
same,outcome,[5],inactive
same,outcome,[6],inactive
same,outcome,[7],inactive
same,AC50,[8],0.633 µM (active)
same,outcome,[9],inactive
same,outcome,[10],inactive
same,outcome,[11],inactive
same,outcome,[12],inactive
same,outcome,[13],inactive
same,outcome,[15],inactive
same,outcome,[16],inactive
same,outcome,[17],inactive
COC(=O)c1ccccc1S(=O)(=O)NC(=O)Nc1nc(C)nc(OC)n1,outcome,[18],inactive
same,outcome,[12],inactive
same,outcome,[13],inactive
same,outcome,[14],inactive
same,outcome,[17],inactive
N#CN,outcome,[1],inactive
same,outcome,[2],inactive
same,outcome,[3],inactive
same,outcome,[4],inactive
same,outcome,[5],inactive
same,outcome,[6],inactive
same,outcome,[8],inactive
same,outcome,[9],inactive
same,outcome,[10],inactive
same,outcome,[11],inactive
CCC(C)Nc1c([N+](=O)[O-])cc(C(C)(C)C)cc1[N+](=O)[O-] (centres undefined),outcome,[1],inactive
same,outcome,[2],inactive
same,outcome,[3],inactive
same,outcome,[4],inactive
same,outcome,[5],inactive
same,outcome,[6],inactive
same,AC50,[8],13.1 µM (active)
same,outcome,[9],inactive
same,AC50,[10],73.8 µM (active)
same,outcome,[11],inactive
CC(C)N(C(=O)COc1nnc(C(F)(F)F)s1)c1ccc(F)cc1,outcome,[1],inactive
same,outcome,[2],inactive
same,outcome,[3],inactive
same,outcome,[4],inactive
same,outcome,[5],inactive
same,outcome,[7],inactive
same,outcome,[8],inactive
same,AC50,[10],28.5 µM (active)
same,outcome,[11],inactive
same,outcome,[15],inactive
same,outcome,[19],inactive
same,outcome,[16],inactive
Cc1[nH]c(=O)n(C(C)(C)C)c(=O)c1Cl,outcome,[1],inactive
same,outcome,[2],inactive
same,outcome,[3],inactive
same,outcome,[4],inactive
same,outcome,[5],inactive
same,AC50,[6],50 µM (active)
same,AC50,[8],31 µM (active)
same,outcome,[9],inactive
same,outcome,[10],inactive
same,outcome,[11],inactive
